Results reported in PubChem BioAssay AID1159580 (chemical genetic matrix, 2015).
The campaign covered roughly 5,500 compounds. About 2,000 (36%) were called active. Inconclusive results (about 18%) are left out. Rule as the data show it: active = normalized growth mostly below about 0.91 (no sharp cut-off); inconclusive = no clear call, values can overlap the other calls; inactive = mostly above about 0.92. This is one part of the list.

Experiment: chemical genetic growth profiling, strain panel (AID 1159580);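 also: tested at 20 µM; growth read once vehicle control cultures reached saturation at 30 °C; 1 = growth at the plate median or of vehicle wells; lower values mean less growth of the strain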
Conditions: S. cerevisiae deletion strains, growth OD

Measured: normalized growth

O=C(O)C1CCCN(CCC=C(c2ccccc2)c2ccccc2)C1 (stereo not drawn)
inactive: locus YAL013W, strain DEP1, stronger effect = lower value 1.04 | locus YAL040C, strain CLN3, stronger effect = lower value 1.06 | locus YCL061C, strain MRC1 (second series), stronger effect = lower value 1.01 | locus YDR150W, strain NUM1, stronger effect = lower value 1.01 | locus YDR363W, strain ESC2, stronger effect = lower value 1.02 | locus YER002W, strain NOP16, stronger effect = lower value 1 | locus YGR078C, strain PAC10, stronger effect = lower value 1.02 | locus YGR229C, strain SMI1, stronger effect = lower value 1.04 | locus YMR263W, strain SAP30, stronger effect = lower value 1.01 | locus YMR307W, strain GAS1, stronger effect = lower value 1.01 | locus YNL153C, strain GIM3, stronger effect = lower value 1.08 | locus YNL175C, strain NOP13, stronger effect = lower value 0.999 | locus YNL197C, strain WHI3, stronger effect = lower value 1 | locus YNL224C, strain SQS1, stronger effect = lower value 0.997 | locus YNL322C, strain KRE1, stronger effect = lower value 1.05 | locus YOR083W, strain WHI5 (second series), stronger effect = lower value 1.04 | locus YPL055C, strain LGE1, stronger effect = lower value 1.03 | locus YPL241C, strain CIN2, stronger effect = lower value 1.01
